Test results published in PubChem BioAssay (NCATS).
Active and inactive are the calls of the source. The call rests on the fitted dose curve; in most records, active means well fitted activation curve with a large enough effect; inconclusive means small, poorly fitted or top-dose-only effect; inactive means no such curve, though single readings can be large or run the other way.

Biological target: Cytochrome P450 3A4 (Homo sapiens) (UniProt P08684)
Assay: qHTS Assay for Activators of Cytochrome P450 3A4 (AID 885); further: nearly all actives have a fitted effect of over 65% in size
Settings: recombinant CYP3A4, Luciferin-PPXE luminescence, 60 min; series mostly up to 57.1 µM
Outline: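 20nM CYP3A4 + 25uM Luciferin-PPXE (=KM), 200mM KPO4; cpd 10 min RT; NADPH regen, 60 min RT; stop w/ detection buffer, 20 min; luminescence. Normalized to 57 uM ketoconazole.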

Chain of Cytochrome P450 3A4 (Homo sapiens) (P08684 whole entry, looked up): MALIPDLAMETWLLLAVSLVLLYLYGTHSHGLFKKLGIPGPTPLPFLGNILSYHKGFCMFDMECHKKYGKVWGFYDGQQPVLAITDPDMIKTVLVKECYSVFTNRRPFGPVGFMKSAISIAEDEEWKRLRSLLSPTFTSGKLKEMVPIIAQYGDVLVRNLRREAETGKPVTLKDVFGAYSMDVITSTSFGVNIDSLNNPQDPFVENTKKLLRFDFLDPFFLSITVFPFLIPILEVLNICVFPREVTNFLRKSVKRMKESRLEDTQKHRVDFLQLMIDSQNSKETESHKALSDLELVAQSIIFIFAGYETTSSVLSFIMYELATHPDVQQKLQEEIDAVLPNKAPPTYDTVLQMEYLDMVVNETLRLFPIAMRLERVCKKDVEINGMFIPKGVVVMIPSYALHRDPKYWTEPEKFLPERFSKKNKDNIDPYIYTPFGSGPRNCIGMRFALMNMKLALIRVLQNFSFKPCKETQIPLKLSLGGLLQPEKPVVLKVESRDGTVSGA

Potency, inactive:
COC(=O)[C@@H]1C[C@@]2(O)[C@H](O)[C@H](O)[C@H](O)C[C@H]2N1Cc1c(F)cccc1Cl, COC(=O)[C@@H]1C[C@@]2(O)[C@H](O)[C@H](O)[C@H](O)C[C@H]2N1CC(c1ccccc1)c1ccccc1, COC(=O)c1ccc(C23CC4(C2)[C@H](CN(Cc2ccc(C(F)(F)F)cc2)[C@@H]4c2ccccc2)C3c2ccccc2)cc1 (stereo partly drawn), N#Cc1ccc(C23CC4(C2)[C@H](CN(CC2CCCCC2)[C@@H]4c2ccccc2)C3c2ccc(C(F)(F)F)cc2)cc1 (stereo partly drawn), FC(F)(F)c1ccc(CN2C[C@@H]3C(c4ccc(C(F)(F)F)cc4)C4(c5ccccc5)CC3(C4)[C@H]2c2ccccc2)cc1 (stereo partly drawn), COC(=O)[C@@H]1C[C@@]2(O)[C@@H](O)[C@@H](O)[C@@H](O)C[C@H]2N1CC1CCCCC1, COC(=O)[C@@H]1C[C@@H]2CC[C@@H](O)C[C@@H]2N1Cc1ccc(C(F)(F)F)cc1, COC(=O)[C@@H]1C[C@@]2(O)[C@H](O)[C@H](O)[C@H](O)C[C@H]2N1Cc1ccc(N2CCN(C)CC2)cc1, CNC(=O)C1(C)C=CC2(CCCCC2)N1C(=O)OC (stereo not drawn), COC(=O)c1cccc(C23CC4(C2)[C@H](CN(Cc2ccc(C(F)(F)F)cc2)[C@@H]4c2ccccc2)C3c2ccc(C(F)(F)F)cc2)c1 (stereo partly drawn), COC(=O)[C@@H]1C[C@@]2(O)[C@@H](O)[C@@H](O)[C@@H](O)C[C@H]2N1Cc1cc(F)ccc1F, Cn1c(=O)c(C(=O)COC(=O)c2cc(-c3ccco3)nc3ccccc23)c(N)n(CC2CC2)c1=O, CCC1=C2CC[C@H]3C(=O)NC(=O)[C@H]3[C@H]2[C@@]2(C)C(=NCC3CC3)OC(=O)N2C1=O, COC(=O)N1[C@H](C)C=C[C@]1(Cc1ccccc1)C(=O)NCc1ccc(N(C)C)cc1, FC(F)(F)c1ccc(CN2C[C@@H]3C(c4ccc(Cl)nc4)C4(c5ccccc5)CC3(C4)[C@H]2c2ccccc2)cc1 (stereo partly drawn), Cn1c(N)c(C(=O)COC(=O)c2cc(C(F)(F)F)nc3ccccc23)c(=O)n(Cc2ccccc2)c1=O, FC(F)(F)c1ccc(CN2C[C@@H]3C(c4ccc(C(F)(F)F)cc4)C4(c5cccnc5)CC3(C4)[C@H]2c2ccccc2)cc1 (stereo partly drawn), COC(=O)[C@@H]1C[C@@]2(O)[C@H](O)[C@H](O)[C@H](O)C[C@H]2N1Cc1ccc(C(F)(F)F)cc1, Cn1c(N)c(C(=O)COC(=O)c2cc(C3CC3)nc3ccccc23)c(=O)n(Cc2ccccc2)c1=O

Activity change, positive = activation, inactive:
CC/C=C\CC[C@H](OC(=O)c1ccc(Br)cc1)C1=CCCCC1=O -40.7% [at 11.4 µM], CC(C)CO/N=C1/C[C@@H](O)[C@@H](O)[C@@H]2[C@@H]3C(=O)N(Cc4ccccc4)C(=O)[C@H]3CC[C@H]12 -30.2% [at 11.4 µM], CCCNC(=O)OC[C@@H]1O[C@H](CCO/N=C(\C)CCC(=O)OC[C@@H]2O[C@H](c3ccccc3)C=C[C@@H]2Oc2ccc(OC)cc2)C=C[C@@H]1Oc1ccc(OC)cc1 -87% [at 11.4 µM], CC(C)=CCC/C(C)=C/CO/N=C1/C[C@@H](O)[C@@H](O)[C@@H]2[C@@H]3C(=O)N(C4CCCCC4)C(=O)[C@H]3CC[C@H]12 -36.4% [at 11.4 µM], CC(C)=NO[C@@H](C)c1cc(-c2c(C)cc(C)cc2C)no1 -45% [at 11.4 µM], CO[C@H]1COC(=O)C/C=C\[C@@H](C)[C@H](OC)COC(=O)CCC[C@@H]1C -58.3% [at 11.4 µM], C#CCCCO/N=C1/C[C@@H](O)[C@@H](O)[C@@H]2[C@@H]3C(=O)N(C[C@@H]4CCCO4)C(=O)[C@H]3CC[C@@H]12 -39.4% [at 11.4 µM], CO[C@@H]1/C=C\CC(=O)N[C@@H](C)C(=O)OC[C@H](NS(=O)(=O)c2ccc(C)cc2)[C@H](C)/C=C\CC(=O)OC[C@H]1C -37.9% [at 11.4 µM], CO[C@H]1COC(=O)[C@@H](C)COC(=O)[C@@H](COCc2ccccc2)NC(=O)C/C=C\[C@H]1C -40.1% [at 11.4 µM]
